The panel holds about 83,000 compounds, 20% with a hit somewhere; the sample as a whole holds those more often.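 96-well plates, one dose, 48 hours. Percent growth reported; active if below 10.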 Active and inactive are the calls of the source.
What was measured:
Assay in all cases: NCI-60 one-dose screen, 48 h (100 = growth as untreated, 0 = no growth, -100 = all killed)
Settings in all cases: 10 µM unless noted
NCI-H23 lung = test system: NCI-H23 lung
NCI-H226 lung = test system: NCI-H226 lung
NCI-H322M lung = test system: NCI-H322M lung
HOP-62 NSCLC = test system: HOP-62 NSCLC
NCI-H460 lung = test system: NCI-H460 lung
HOP-92 NSCLC = test system: HOP-92 NSCLC
NCI-H522 lung = test system: NCI-H522 lung
A549/ATCC NSCLC = test system: A549/ATCC NSCLC
786-0 renal = test system: 786-0 renal
COLO 205 colon = test system: COLO 205 colon
DU-145 prostate = test system: DU-145 prostate
K-562 leukemia = test system: K-562 leukemia
MALME-3M melanoma = test system: MALME-3M melanoma
MDA-MB-231 breast = test system: MDA-MB-231 breast
RXF 393 renal = test system: RXF 393 renal
SF-268 CNS = test system: SF-268 CNS
SF-295 CNS = test system: SF-295 CNS
SF-539 CNS = test system: SF-539 CNS
UACC-257 melanoma = test system: UACC-257 melanoma
M14 melanoma = test system: M14 melanoma

Measured: growth

CCOC(=O)c1c(C)nc2c(c1N)/C(=C/c1ccc(OC)cc1)C(=O)N2Cc1ccccc1
inactive: NCI-H23 lung 59.2% | NCI-H226 lung 86.1% | NCI-H322M lung 74.9% | HOP-62 NSCLC 58.1% | NCI-H460 lung 41.1% | HOP-92 NSCLC 45% | NCI-H522 lung 66.3% | A549/ATCC NSCLC 63.4% | 786-0 renal 64.4% | COLO 205 colon 73.7% | DU-145 prostate 60.7% | K-562 leukemia 46.5% | MALME-3M melanoma 64.5% | MDA-MB-231 breast 57.8% | RXF 393 renal 71.4% | SF-268 CNS 62.3% | SF-295 CNS 68.7% | SF-539 CNS 87.5% | UACC-257 melanoma 49.6% | M14 melanoma 71.3%

Clc1ccccc1-c1cnn2cc(-c3ccccc3)cnc12
inactive: NCI-H23 lung 90.3% | NCI-H226 lung 83.2% | NCI-H322M lung 87% | HOP-62 NSCLC 86% | NCI-H460 lung 75.3% | HOP-92 NSCLC 82.9% | NCI-H522 lung 77.3% | A549/ATCC NSCLC 70.5% | 786-0 renal 76.7% | COLO 205 colon 91.8% | DU-145 prostate 87.6% | K-562 leukemia 67.3% | MALME-3M melanoma 89.9% | MDA-MB-231 breast 72.4% | RXF 393 renal 87.6% | SF-268 CNS 85.6% | SF-295 CNS 82.9% | SF-539 CNS 81.3% | UACC-257 melanoma 86.3% | M14 melanoma 91.5%

CN1CCN(c2ccc(NC(=O)c3cncnc3Nc3ccc(OCc4cccc(F)c4)c(Cl)c3)cc2)CC1
active: NCI-H460 lung 5.33% | COLO 205 colon 6.12% | K-562 leukemia 1.91% | MDA-MB-231 breast -13.3% | M14 melanoma -15.5%
inactive: NCI-H23 lung 78% | NCI-H226 lung 94.9% | NCI-H322M lung 81.1% | HOP-62 NSCLC 33.1% | HOP-92 NSCLC 57.1% | NCI-H522 lung 103% | A549/ATCC NSCLC 57% | 786-0 renal 56% | DU-145 prostate 80.3% | MALME-3M melanoma 78.4% | RXF 393 renal 55.5% | SF-268 CNS 78.7% | SF-295 CNS 99.8% | SF-539 CNS 43.3% | UACC-257 melanoma 90.5%

O=C(Nc1ncc(Cc2ccccc2)s1)c1ccc2c(c1)OCCCO2
active: NCI-H522 lung -4.73% | K-562 leukemia 9.28% | RXF 393 renal -10% | SF-539 CNS -9.3% | M14 melanoma 3.29%
inactive: NCI-H23 lung 29.1% | NCI-H226 lung 46.2% | NCI-H322M lung 45.4% | HOP-62 NSCLC 31.9% | NCI-H460 lung 15.2% | HOP-92 NSCLC 58.7% | A549/ATCC NSCLC 33.5% | 786-0 renal 36.3% | COLO 205 colon 12% | DU-145 prostate 27.5% | MALME-3M melanoma 51% | MDA-MB-231 breast 44% | SF-268 CNS 60.4% | SF-295 CNS 15.2% | UACC-257 melanoma 41.4%

Cc1c2ccncc2c(C)c2c1c1cc(CO)ccc1n2C
inactive: NCI-H522 lung 21.1% | RXF 393 renal 11.9% | SF-268 CNS 14.4% | SF-539 CNS 17.2%
active: NCI-H23 lung 6.65% | NCI-H226 lung -49.2% | NCI-H322M lung 3.23% | HOP-62 NSCLC -19.6% | NCI-H460 lung -35.4% | HOP-92 NSCLC -5.78% | A549/ATCC NSCLC 2.79% | 786-0 renal 1.95% | COLO 205 colon -39% | DU-145 prostate -2.14% | K-562 leukemia 6.77% | MALME-3M melanoma -1.68% | MDA-MB-231 breast -8.51% | SF-295 CNS 3.5% | UACC-257 melanoma -39.2% | M14 melanoma -22.9%

O=C(Nc1ncccc1OCc1ccccc1)NC1CCCCCC1
inactive: NCI-H23 lung 89.8% | NCI-H226 lung 73.8% | NCI-H322M lung 88.2% | HOP-62 NSCLC 102% | NCI-H460 lung 93.5% | HOP-92 NSCLC 68.4% | NCI-H522 lung 72.6% | A549/ATCC NSCLC 97.8% | 786-0 renal 89.6% | COLO 205 colon 103% | DU-145 prostate 92% | K-562 leukemia 70.6% | MALME-3M melanoma 90.2% | MDA-MB-231 breast 90.1% | RXF 393 renal 106% | SF-268 CNS 92.3% | SF-295 CNS 85.4% | SF-539 CNS 98.2% | UACC-257 melanoma 105% | M14 melanoma 95.3%

COc1cc(OC)c(C(=O)C(CN(C)C)CN(C)C)cc1OC
active: NCI-H522 lung -73.7% | 786-0 renal 7.98% | COLO 205 colon -85.4% | K-562 leukemia -42.3% | MALME-3M melanoma -87.8% | MDA-MB-231 breast -59.7% | RXF 393 renal -75% | UACC-257 melanoma 8.98% | M14 melanoma -31.6%
inactive: NCI-H23 lung 96.5% | NCI-H226 lung 108% | NCI-H322M lung 108% | HOP-62 NSCLC 84.7% | NCI-H460 lung 109% | HOP-92 NSCLC 40% | A549/ATCC NSCLC 109% | DU-145 prostate 87.3% | SF-268 CNS 99.1% | SF-295 CNS 101% | SF-539 CNS 67.7%

Nc1[nH]n2cc(-c3ccc(F)cc3)nc2c1N=Nc1ccc(S(N)(=O)=O)cc1
inactive: NCI-H23 lung 80.9% | NCI-H226 lung 88.4% | NCI-H322M lung 41.9% | HOP-62 NSCLC 90.7% | NCI-H460 lung 58.8% | HOP-92 NSCLC 74.9% | NCI-H522 lung 55.3% | A549/ATCC NSCLC 84.6% | 786-0 renal 68.1% | COLO 205 colon 95.1% | DU-145 prostate 70.2% | K-562 leukemia 90.1% | MALME-3M melanoma 58.4% | MDA-MB-231 breast 74.8% | RXF 393 renal 60.4% | SF-268 CNS 76.7% | SF-295 CNS 98.2% | SF-539 CNS 72.5% | UACC-257 melanoma 99.6% | M14 melanoma 64.6%

O=C(C1=Cc2cc3ccccc3n2Cc2cnnn21)c1ccc(O)cc1
inactive: NCI-H23 lung 75.6% | NCI-H226 lung 85.1% | NCI-H322M lung 89.4% | HOP-62 NSCLC 55.7% | NCI-H460 lung 27.8% | HOP-92 NSCLC 84.4% | NCI-H522 lung 36.7% | A549/ATCC NSCLC 50.7% | 786-0 renal 81.8% | COLO 205 colon 75.5% | DU-145 prostate 89.9% | K-562 leukemia 11% | MALME-3M melanoma 57.8% | MDA-MB-231 breast 75.5% | RXF 393 renal 59% | SF-268 CNS 71.9% | SF-295 CNS 56.9% | SF-539 CNS 61.5% | UACC-257 melanoma 84% | M14 melanoma 24.9%

CCn1cc(CNc2ccc(C(=O)Nc3cc4cc(OC)c(OC)cc4c(C)n3)cc2)cn1
active: NCI-H522 lung 9.72%
inactive: NCI-H23 lung 43.3% | NCI-H226 lung 48.7% | NCI-H322M lung 103% | HOP-62 NSCLC 39.6% | NCI-H460 lung 86.7% | HOP-92 NSCLC 59.5% | A549/ATCC NSCLC 48.1% | 786-0 renal 70.4% | COLO 205 colon 42.1% | DU-145 prostate 67.2% | K-562 leukemia 30.8% | MALME-3M melanoma 54.6% | MDA-MB-231 breast 79.6% | RXF 393 renal 80.4% | SF-268 CNS 60.6% | SF-295 CNS 60.4% | SF-539 CNS 70.5% | UACC-257 melanoma 56.2% | M14 melanoma 48.8%

COc1ccc(C2CC(c3cc(OC)c(OC)c(OC)c3)=NO2)cc1OCCCCOc1cc2c(cc1OC)C(=O)N1CCC[C@H]1C=N2 (stereo not given in full)
active: NCI-H23 lung -16% | NCI-H226 lung -0.71% | NCI-H460 lung -14.8% | NCI-H522 lung -32.5% | 786-0 renal -35.3% | COLO 205 colon -32.9% | MALME-3M melanoma -43.1% | RXF 393 renal -67.1% | SF-295 CNS 2.46% | SF-539 CNS -39% | M14 melanoma -16.2%
inactive: NCI-H322M lung 17.4% | HOP-62 NSCLC 22.8% | HOP-92 NSCLC 20.3% | A549/ATCC NSCLC 20% | DU-145 prostate 13.4% | K-562 leukemia 34.8% | MDA-MB-231 breast 11.7% | SF-268 CNS 16.7% | UACC-257 melanoma 24.6%

COC(=O)c1c2c(n3ccccc13)C(=O)c1ccccc1C2=O
inactive: NCI-H23 lung 44.9% | NCI-H226 lung 73.8% | NCI-H322M lung 23.5% | HOP-62 NSCLC 68.7% | HOP-92 NSCLC 77.8% | NCI-H522 lung 54.4% | 786-0 renal 71.5% | COLO 205 colon 28.1% | DU-145 prostate 69.4% | K-562 leukemia 54.9% | MALME-3M melanoma 55.8% | MDA-MB-231 breast 64.4% | RXF 393 renal 72.1% | SF-268 CNS 74% | SF-295 CNS 64.5% | SF-539 CNS 89.5% | UACC-257 melanoma 70.4% | M14 melanoma 63.6%
active: NCI-H460 lung 1.15% | A549/ATCC NSCLC -49.1%

CNC(=O)c1ccccc1Nc1nc(Nc2cc(OC)c(OC)c(OC)c2)ncc1Br
active: NCI-H23 lung -45.2% | NCI-H322M lung -23.2% | HOP-62 NSCLC -32.8% | NCI-H460 lung -36.9% | NCI-H522 lung -49.8% | A549/ATCC NSCLC -10.4% | 786-0 renal -18.1% | COLO 205 colon -71.3% | DU-145 prostate 9.08% | K-562 leukemia 8.02% | MALME-3M melanoma -39.5% | MDA-MB-231 breast -3.87% | RXF 393 renal -64.8% | SF-268 CNS -32.7% | SF-295 CNS -6.65% | SF-539 CNS -79.2% | UACC-257 melanoma -30.9% | M14 melanoma -52.9%
inactive: NCI-H226 lung 10.1% | HOP-92 NSCLC 53.6%

CC/C(Cc1ccccc1)=C(\c1ccc(OCCCN(C)C)cc1)c1ccc(OC(=O)NCc2ccccc2)cc1
active: NCI-H460 lung 7.02% | COLO 205 colon 4.67% | K-562 leukemia -31.7%
inactive: NCI-H23 lung 92.9% | NCI-H226 lung 86.4% | NCI-H322M lung 87.2% | HOP-62 NSCLC 85.7% | HOP-92 NSCLC 38.6% | NCI-H522 lung 95.5% | A549/ATCC NSCLC 61.9% | 786-0 renal 62% | DU-145 prostate 73.9% | MALME-3M melanoma 41.8% | MDA-MB-231 breast 65.2% | RXF 393 renal 80% | SF-268 CNS 72.4% | SF-295 CNS 110% | SF-539 CNS 93% | UACC-257 melanoma 83.4% | M14 melanoma 18.8%

CC1=CCC(OC(=O)C(C)(C)CC(O)(C(C)O)C(O)C2(C)C=CC(Cc3ccc(C(C)C)cc3)(C(C)C)CC2)(C(C)C)CC1 (stereo not given)
inactive: NCI-H23 lung 95.6% | NCI-H226 lung 92.3% | NCI-H322M lung 93.7% | HOP-62 NSCLC 99.2% | NCI-H460 lung 103% | HOP-92 NSCLC 84.9% | NCI-H522 lung 91.2% | A549/ATCC NSCLC 98.5% | 786-0 renal 99.9% | COLO 205 colon 103% | DU-145 prostate 107% | MALME-3M melanoma 92.2% | MDA-MB-231 breast 95.9% | RXF 393 renal 97.8% | SF-268 CNS 98.5% | SF-295 CNS 97.1% | SF-539 CNS 93.3% | UACC-257 melanoma 98.7% | M14 melanoma 96.1%
active: K-562 leukemia 9.06%
